Activity calls are given as the source filed them. The calls were made as follows: active = hit-call score of the fitted dose curve at least 0.9, where 1 is the maximum; inactive = score below 0.9.
Target: Signal transducer and activator of transcription 3 (Homo sapiens) (UniProt P40763)
Test: ATG_STAT3_CIS: Attagene CIS-FACTORIAL HepG2 Assay for human Signal Transducer and Activator of Transcription 3 (STAT3) (AID 2282963)
Conditions: HepG2, Attagene cis-factorial STAT3 reporter transcription; actives raise or lower the signal
Experimental: ATG_CIS is a cell-based, multiplexed-readout assay that uses HepG2, a human liver cell line, with measurements taken at 24 hours after chemical dosing in a 24-well plate.ATG_STAT3_CIS is one of 52 assay component(s) measured or calculated from the ATG_CIS assay. It is designed to make measurements of mRNA induction, a form of inducible reporter, as detected with fluorescence intensity signals by Reverse transcription polymerase chain reaction (RT-PCR) and Capillary electrophoresis technology.Data from the assay component ATG_STAT3_CIS was analyzed into 1 assay endpoint. This assay endpoint, ATG_STAT3_CIS, was analyzed with bidirectional fitting relative to DMSO as the negative control and baseline of activity. Using a type of inducible reporter, measures of mRNA for gain or loss-of-signal activity can be used to understand the reporter gene at the transcription factor-level as they relate to the gene STAT3. Furthermore, this assay endpoint can be referred to as a primary readout, because this assay has produced multiple assay endpoints where this one serves a reporter gene function. To generalize the intended target to other relatable targets, this assay endpoint is annotated to the dna binding intended target family, where the subfamily is stat protein.
Human liver HepG2 cells are transiently transfected with multiple reporter transcription units (MRTUs) in 6-well plates using FuGene 6 reagent (Roche; 3 ml FuGene/1 mg DNA). The MRTU constructs are regulated by a cis-regulating element (promoter). […] A major difference between the CIS and TRANS system is that in CIS activities of endogenous TFs are measured, whereas the TRANS assay evaluates changes in activities of exogenous, chimeric NR-Gal4 proteins. […] At the end of 24 hour incubation, total RNA was isolated using TriZol reagent (Invitrogen). The isolated RNA is then reverse-transcribed using oligo(dT) primer and Mo-MLV reverse transcriptase (Invitrogen) with DNAse I (Ambion) treatment for 30 min. The one-tenth of the produced cDNA was amplified by PCR using Taq DNA polymerase (Invitrogen) and two reporter sequence-specific primers. The PCR products were fluorescently labeled by primer extension with 6-arboxyfluorescein (6-FAM) 5'-labeled reporter sequence-specific primer (2 min at 95 C, 20 s at 68 C and 10 min at 72 C) and these products were digested with 5U of HpaI (New England Biolabs) for 2h at 37 C. The fragments were purified using Qiaquick PCR columns (Qiagen), analyzed on an ABI 3130xL genetic analyzer (Applied Biosystems) with peak positions identified by using a set of X-rhodamine (ROX)-labeled MapMarker1000 molecular weight standards (BioVentures). The raw capillary electrophoresis data was processed using Attagraph software (Attagene).

Sequence of Signal transducer and activator of transcription 3 (Homo sapiens) (P40763 whole entry, looked up): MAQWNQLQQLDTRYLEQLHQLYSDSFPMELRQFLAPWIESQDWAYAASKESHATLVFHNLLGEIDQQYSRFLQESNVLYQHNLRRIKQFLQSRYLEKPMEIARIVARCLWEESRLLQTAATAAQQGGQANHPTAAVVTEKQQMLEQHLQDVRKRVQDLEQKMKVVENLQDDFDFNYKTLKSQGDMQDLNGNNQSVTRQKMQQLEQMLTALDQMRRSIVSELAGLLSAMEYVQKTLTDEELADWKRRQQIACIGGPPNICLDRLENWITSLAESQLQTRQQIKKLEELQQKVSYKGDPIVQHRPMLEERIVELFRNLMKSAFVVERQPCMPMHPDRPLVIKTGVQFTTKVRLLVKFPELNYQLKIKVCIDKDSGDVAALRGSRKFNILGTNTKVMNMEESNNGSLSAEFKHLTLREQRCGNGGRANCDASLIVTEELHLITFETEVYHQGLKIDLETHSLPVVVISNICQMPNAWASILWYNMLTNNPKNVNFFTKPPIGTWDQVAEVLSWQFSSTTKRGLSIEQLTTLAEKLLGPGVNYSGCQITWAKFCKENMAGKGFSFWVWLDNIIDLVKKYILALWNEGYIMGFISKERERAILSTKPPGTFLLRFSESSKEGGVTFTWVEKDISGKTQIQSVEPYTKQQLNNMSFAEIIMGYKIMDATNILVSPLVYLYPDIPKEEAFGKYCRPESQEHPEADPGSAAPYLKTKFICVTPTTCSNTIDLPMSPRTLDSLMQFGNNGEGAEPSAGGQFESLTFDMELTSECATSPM

| Structure (SMILES) | outcome |
| --- | --- |
| COC(Cc1ccccc1)OC | inactive |
| CCCCCCCCCCCC(=O)N(C)CC(=O)O | inactive |
| CC(C)CCCCCOC(=O)CS | inactive |
| CC(=O)OCCc1ccccc1 | inactive |
| Cc1c(C(=O)c2c[nH]n(C)c2=O)ccc(S(C)(=O)=O)c1C1=NOCC1 | inactive |
| CCc1cccc(C)c1N | inactive |
| CC(C=O)c1ccccc1 (stereo not given) | inactive |
| CC(C)c1cc(C(C)C)cc(C(C)C)c1 | inactive |
| CCCSSCCC | inactive |
| O=C1CCCCC1C1CCCCC1 (stereo not given) | inactive |
| O=C(OCc1ccccc1)c1ccc(O)cc1 | inactive |
| C=CC(=O)OCCCCCCOC(=O)C=C | inactive |
| CC(C)(C)NC(=O)[C@H]1CC[C@H]2[C@@H]3CC[C@H]4NC(=O)C=C[C@]4(C)[C@H]3CC[C@]12C | inactive |
| CC(C)=CCCC(C)=CC#N | inactive |
| C=C(C)C1CC=C(C)C(OC(C)=O)C1 (stereo not given) | inactive |
| CC1=CCC2CC1C2(C)C (stereo not given) | inactive |
| C1CCSC1 | inactive |
| Cc1ccc(S(=O)(=O)N=C=O)cc1 | inactive |
| CC(=O)CC(=O)Nc1ccccc1C | inactive |
| CC(C)c1cccc(C(C)C)c1N | inactive |

| Structure (SMILES) | outcome |
| --- | --- |
| Cc1cccc(C(C)(C)C)c1O | inactive |
| CCCC/C=C/C=C\C=O | inactive |
| CCCCNS(=O)(=O)c1ccc(C)cc1 | inactive |
| CCOB(OCC)OCC | inactive |
| O=c1c(O)c(-c2ccc(O)cc2O)oc2cc(O)cc(O)c12 | inactive |
| CC1C(C)(C)C2=C(C(=O)CCC2)C1(C)C (stereo not given) | inactive |
| O=C(OCCc1ccccc1)c1ccccc1 | inactive |
| Fc1ccc(Br)cc1 | inactive |
| CCCCC(=O)O | inactive |
| CCCCCC1=CCCC1=O | inactive |
| CC(C)CO | inactive |
| CC(C)OC(=O)c1ccccc1 | inactive |
| CC(=O)OC(C)c1ccccc1 (stereo not given) | inactive |
| CC(Cl)COP(=O)(OCC(C)Cl)OCC(C)Cl (stereo not given) | inactive |
| CO[Si](C)(C)OC | inactive |
| C=C[Si](OCCOC)(OCCOC)OCCOC | inactive |
| CCCCCC[C@@H](O)C/C=C\CCCCCCCC(=O)OCC(O)CO (stereo not given in full) | inactive |
| CCCCOC(=O)CCC(C)=O | inactive |
| C=CC(=O)NC(C)(C)C | inactive |
| CCN1CCCC1=O | inactive |
